NPR2 activator: GC-B (human) receptor activation. 0.11% of 370,000 active. activation, % at 10 µM. P20594. HEK293-GC-B cells, CNP EC30, cGMP TR-FRET; 0% at EC30 CNP, 100% saturating CNP;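 active means activation at 10 µM reaching about 35% in either raw or pattern-adjusted values, limit read from the data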
Granule exo inh: blocks lytic granule exocytosis | 0.66% of 360,000 active | TALL-104 LAMP-1 surface exposure, flow cytometry; cells stimulated with thapsigargin and PMA | AID 651702 | inhibition, % at 10 µM;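 active means inhibition above about 55%, limit read from the data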
GC-A act: GC-A (human) enzyme activation | 0.14% of 370,000 active | P16066 | HEK293 GC-A cells, cGMP TR-FRET, EC30 ANP; 0% at EC30 ANP, 100% saturating ANP | activation, % at 10 µM; in the data active means activation above about 40%
Myeloid diff MLP: myeloid differentiation induction; calls only at 10 µM; 1% of 360,000 active; ER-HoxA9 myeloid progenitors, lysozyme-GFP differentiation, flow cytometry;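 active means normalized GFP-positive differentiation at or above the plate's own cutoff, the solvent-only control mean plus 3 SD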;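 further: cells exposed to compound for four days before flow analysis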
Exocytosis CP01: blocks lytic granule exocytosis. 11% of 1,500 active. shares compounds with Granule exo inh. AID 651954. TALL-104 cells, LAMP-1 externalization, flow cytometry; stimulated with PMA plus thapsigargin. inhibition, % at 10 µM; in the data active means inhibition above about 60%;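 further: 0% = stimulated vehicle wells and 100% = unstimulated wells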
Numbers without * were called inactive; i = inactive; . = no result given. Rows were chosen to be rich in hits. Some 1.8% of all compounds tested hit in one or more screens of this group.

SMILES	NPR2 activator	Granule exo inh	GC-A act	Myeloid diff MLP	Exocytosis CP01
Cc1ccc2c(CN3CC=C(c4ccccc4)CC3)cc(=O)oc2c1C	-5.0	-3.1	-3.8	i	.
Cc1cccc(CNCCc2c[nH]c3ccccc23)c1	-18.2	80.0*	-26.3	i	-11.0
CC(C)Nc1ccc(Nc2ccccc2)cc1	4.7	100.4*	17.2	.	51.6
CCOc1ccccc1CN1C2CCC1CC(c1ccc(C)cc1)C2 (centres undefined)	-10.3	67.1*	-17.4	i	-13.4
C=CCn1c(O)c(/C=C2/C=c3ccccc3=N2)c(=O)[nH]c1=S	1.1	27.7	22.0	i	.
CC(Cc1ccc(O)cc1)NCC(O)c1ccc(O)c(O)c1 (centres undefined)	-3.0	65.7*	-3.5	i	-2.1

Screening results (PubChem BioAssay)
